Results taken from PubChem BioAssay (NCATS).
Inconclusive results are not listed. Active and inactive are the calls of the source. Unless noted, calls come from the whole dose curve; as a rule, active = well fitted curve in the direction sought with a large enough effect; inconclusive = small, poorly fitted or top-dose-only effect, or another doubt; inactive = no such curve, though single readings can be large; an effect the other way counts as inactive or inconclusive. Residues, ends and D or L forms follow the SMILES beside them.

Legend:
[1] = biological target: Cytochrome P450 3A4 (Homo sapiens) (UniProt P08684); assay: qHTS Assay for Inhibitors and Substrates of Cytochrome P450 3A4 (AID 884); note: nearly all actives have a fitted effect of over 50% in size; note: potency is the fitted concentration of half-maximal effect
Chain of Cytochrome P450 3A4 (Homo sapiens) (P08684 whole entry, looked up): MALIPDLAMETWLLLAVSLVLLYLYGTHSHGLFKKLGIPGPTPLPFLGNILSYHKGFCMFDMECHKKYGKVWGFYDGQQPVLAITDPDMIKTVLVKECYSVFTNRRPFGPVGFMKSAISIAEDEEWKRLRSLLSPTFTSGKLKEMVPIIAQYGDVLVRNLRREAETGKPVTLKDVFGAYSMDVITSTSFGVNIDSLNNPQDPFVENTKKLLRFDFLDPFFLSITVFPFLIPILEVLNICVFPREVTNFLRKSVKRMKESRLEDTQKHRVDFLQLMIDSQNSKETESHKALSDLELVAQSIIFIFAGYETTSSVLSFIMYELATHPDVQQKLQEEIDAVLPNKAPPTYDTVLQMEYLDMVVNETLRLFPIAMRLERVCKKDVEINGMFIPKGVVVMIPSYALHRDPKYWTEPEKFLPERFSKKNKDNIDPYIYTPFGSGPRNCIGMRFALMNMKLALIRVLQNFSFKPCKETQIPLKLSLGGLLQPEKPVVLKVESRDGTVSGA
Procedure, shortened: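 Luminescent readout of luciferin produced by CYP3A4 (20 nM) dealkylation of Luciferin-PPXE, 25 uM (its KM). NADPH-driven reaction ran 60 min at RT after 10 min compound preincubation; data scaled to 57 uM ketoconazole as 100% inhibition.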

[2] = biological target: Lysosomal acid glucosylceramidase (Homo sapiens) (UniProt P04062); assay: Glucocerebrosidase-p2 (AID 348; in the data active = potency below about 10 µM; note: potency is the fitted concentration of half-maximal effect); settings: purified GBA, blue fluorogenic substrate, 40 min
Chain of Lysosomal acid glucosylceramidase (Homo sapiens) (P04062 whole entry, looked up): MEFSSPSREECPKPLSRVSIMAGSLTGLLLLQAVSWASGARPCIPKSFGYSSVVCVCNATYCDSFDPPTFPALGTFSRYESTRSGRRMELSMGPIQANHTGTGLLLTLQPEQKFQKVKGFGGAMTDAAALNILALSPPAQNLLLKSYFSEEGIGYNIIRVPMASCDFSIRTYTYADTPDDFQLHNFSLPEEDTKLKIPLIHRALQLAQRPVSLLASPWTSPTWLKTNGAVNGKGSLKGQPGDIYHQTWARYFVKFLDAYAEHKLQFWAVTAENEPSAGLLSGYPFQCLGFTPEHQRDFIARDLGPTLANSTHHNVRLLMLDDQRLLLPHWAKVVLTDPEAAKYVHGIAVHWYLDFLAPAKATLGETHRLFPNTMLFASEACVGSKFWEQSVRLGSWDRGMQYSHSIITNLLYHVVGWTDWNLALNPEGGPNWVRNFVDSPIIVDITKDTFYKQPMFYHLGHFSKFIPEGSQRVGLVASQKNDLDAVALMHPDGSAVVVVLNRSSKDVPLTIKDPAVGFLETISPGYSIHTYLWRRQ
Procedure, shortened: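 Normal human glucocerebrosidase (0.2 nM) with blue fluorogenic substrate (80 uM final) in citrate/phosphate pH 5.9 with 10mM sodium taurocholate, 0.01% tween-20; 40 min RT, NaOH/glycine stop; fluorescence Ex 365/Em 440; AC50 from a titration from 0.6 nM upwards.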

[3] = AP1 Signaling Pathway (AID 357; active = well fitted curve in either direction with a large enough effect, not every such curve was filed as active;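 note: ME-180 reporter cells stimulated with EGF at its EC50 level; % is set by controls: 0 for no effect and ±100 for the full control effect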); settings: ME-180 AP-1-bla reporter, EGF-induced, beta-lactamase ratio, 5 h; at 7.69 µM (top of the series) unless noted
Procedure, shortened: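 Modulation of EGF-driven AP-1 transcription was assessed with a beta-lactamase reporter in ME-180 cells. Compound and EC50 EGF were co-incubated 5 hours at 37 °C before 2.5-hour CCF4 loading at room temperature and dual-emission reading.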

[4] = biological target: Cytochrome P450 1A2 (Homo sapiens) (UniProt P05177); assay: p450-cyp1a2 (AID 410; calls by dose curve; note: potency is the fitted concentration of half-maximal effect)
Chain of Cytochrome P450 1A2 (Homo sapiens) (P05177 whole entry, looked up): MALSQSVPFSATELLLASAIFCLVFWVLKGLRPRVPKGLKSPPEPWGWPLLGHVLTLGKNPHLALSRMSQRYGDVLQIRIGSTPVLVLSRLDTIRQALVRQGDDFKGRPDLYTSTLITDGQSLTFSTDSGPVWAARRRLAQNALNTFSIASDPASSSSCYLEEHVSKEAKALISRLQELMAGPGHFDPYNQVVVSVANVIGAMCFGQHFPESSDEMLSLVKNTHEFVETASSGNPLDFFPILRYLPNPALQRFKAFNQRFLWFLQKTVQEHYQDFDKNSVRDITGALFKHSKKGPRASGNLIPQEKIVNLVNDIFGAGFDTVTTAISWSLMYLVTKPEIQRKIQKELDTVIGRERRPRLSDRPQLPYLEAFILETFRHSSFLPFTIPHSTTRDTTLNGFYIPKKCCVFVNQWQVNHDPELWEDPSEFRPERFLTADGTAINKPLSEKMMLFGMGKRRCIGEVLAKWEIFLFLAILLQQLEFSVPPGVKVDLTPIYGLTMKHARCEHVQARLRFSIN
Procedure, shortened: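 Luminescent demethylation readout: Luciferin-ME (100uM, equal to Km) turned over by 20nM CYP1A2 for 60 min at room temperature after NADPH regeneration addition, following 10 min compound preincubation. Normalization used 57 uM furafylline as full inhibition.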

[5] = NFAT Signaling Pathway (AID 444; active = well fitted curve in either direction with a large enough effect, not every such curve was filed as active;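 note: carbachol stimulus at about its EC50 of 1 µM final; % is set by controls: 0 for no effect and ±100 for the full control effect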); settings: Jurkat NFAT-bla M1, carbachol, beta-lactamase ratio, 5 h; at 7.69 µM (top of the series) unless noted
Procedure, shortened: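 Read-out: CCF4 FRET ratio (460 nm/530 nm) after 1 h RT dye loading, used for %activity and AC50 from titration series. Cells: Jurkat NFAT-β-lactamase/M1 line, treated with compound plus 1 uM carbachol for 5 h, 37 °C.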

[6] = Stat Signaling Pathway (AID 446; active = well fitted curve in either direction with a large enough effect, not every such curve was filed as active;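 note: ME-180 cervical cancer cells given 40 pM IL-6 alongside compound; SIE-controlled beta-lactamase reporter measured as 460/530 nm FRET emission ratio; % is set by controls: 0 for no effect and ±100 for the full control effect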); settings: ME-180 (cervical carcinoma) SIE beta-lactamase reporter, IL-6 stimulated, 5 h; at 7.69 µM (top of the series) unless noted
Procedure, shortened: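 Compound effects on IL-6-induced STAT reporter activity were measured in ME-180 cells. After overnight culture, cells were co-treated with 40 pM IL-6 for 5 hrs before beta-lactamase substrate loading at room temperature.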

[7] = biological target: Glucocorticoid receptor (Homo sapiens) (UniProt P04150); assay: GR-GFP Redistribution (AID 450;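 active = compounds whose dose series gives a full or clear partial fitted curve of increased nuclear translocation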; note: potency is the fitted concentration of half-maximal effect); settings: U2OS GR-GFP nuclear translocation, laser cytometry, 2 h
Chain of Glucocorticoid receptor (Homo sapiens) (P04150 whole entry, looked up, the tested form may be a part): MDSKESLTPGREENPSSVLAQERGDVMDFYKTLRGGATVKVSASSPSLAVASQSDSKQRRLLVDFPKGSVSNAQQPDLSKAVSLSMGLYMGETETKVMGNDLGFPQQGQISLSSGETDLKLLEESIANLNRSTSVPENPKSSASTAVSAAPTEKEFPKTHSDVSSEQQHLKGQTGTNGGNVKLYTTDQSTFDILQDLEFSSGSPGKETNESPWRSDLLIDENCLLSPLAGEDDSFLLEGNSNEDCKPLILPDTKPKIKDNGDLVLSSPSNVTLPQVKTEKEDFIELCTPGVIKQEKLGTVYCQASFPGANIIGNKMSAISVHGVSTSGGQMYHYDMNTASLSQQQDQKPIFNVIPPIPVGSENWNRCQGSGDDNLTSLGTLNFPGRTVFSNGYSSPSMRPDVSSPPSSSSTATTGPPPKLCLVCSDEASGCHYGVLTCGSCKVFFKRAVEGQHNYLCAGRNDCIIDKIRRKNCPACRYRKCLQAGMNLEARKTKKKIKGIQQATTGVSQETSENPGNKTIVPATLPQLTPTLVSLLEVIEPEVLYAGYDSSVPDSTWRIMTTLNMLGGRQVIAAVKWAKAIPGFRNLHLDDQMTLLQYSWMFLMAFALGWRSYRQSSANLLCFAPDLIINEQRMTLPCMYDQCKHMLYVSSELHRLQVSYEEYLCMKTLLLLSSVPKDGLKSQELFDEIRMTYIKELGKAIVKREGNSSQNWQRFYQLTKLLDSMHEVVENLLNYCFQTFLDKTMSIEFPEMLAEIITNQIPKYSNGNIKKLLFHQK

[8] = biological target: Glucocorticoid receptor (Homo sapiens) (UniProt P04150); assay: GR-EFC Redistribution (AID 451; calls by dose curve; note: potency is the fitted concentration of half-maximal effect); settings: CHO-K1 GR-EFC translocation, beta-gal luminescence, 2 h
Procedure, shortened: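 Translocation of GR-ED fusion to nuclear EA restores b-gal, read by luminescence after 1 h room-temperature detection. Engineered CHO-K1 biosensor cells, 1,000/well, exposed 2 h at 37 C to titrations up to 46 uM final.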

[9] = biological target: Mitogen-activated protein kinase 10 (Mus musculus) (UniProt Q61831); assay: JNK3 AlphaScreen Assay (AID 530; active = well fitted curve in either direction with a large enough effect, not every such curve was filed as active;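 note: kinase came from lysate of stimulated human HepG2 cells; signal reports phosphorylation of biotinylated GST-cJun 1-79 at Ser73 with 10 µM ATP; % is set by controls: 0 for no effect and ±100 for the full control effect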)
Procedure, shortened: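 qHTS titrations with 15 min compound pre-incubation before adding ATP (10 uM final). Read-out: AlphaScreen of Ser73-phosphorylated biotin-GST-cJun using HepG2 lysate JNK3 activated by IL-1β and TNFα.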

[10] = biological target: 3',5'-cyclic-AMP phosphodiesterase 4B (Homo sapiens) (UniProt Q07343); assay: qHTS Assay for Inhibitors of PDE-IV (AID 607; active = well fitted activation curve with a large enough effect in the main read-out, with a control signal flat, not every such curve was filed as active; note: % of control where 0% means no effect)
Chain of 3',5'-cyclic-AMP phosphodiesterase 4B (Homo sapiens) (Q07343 whole entry, looked up): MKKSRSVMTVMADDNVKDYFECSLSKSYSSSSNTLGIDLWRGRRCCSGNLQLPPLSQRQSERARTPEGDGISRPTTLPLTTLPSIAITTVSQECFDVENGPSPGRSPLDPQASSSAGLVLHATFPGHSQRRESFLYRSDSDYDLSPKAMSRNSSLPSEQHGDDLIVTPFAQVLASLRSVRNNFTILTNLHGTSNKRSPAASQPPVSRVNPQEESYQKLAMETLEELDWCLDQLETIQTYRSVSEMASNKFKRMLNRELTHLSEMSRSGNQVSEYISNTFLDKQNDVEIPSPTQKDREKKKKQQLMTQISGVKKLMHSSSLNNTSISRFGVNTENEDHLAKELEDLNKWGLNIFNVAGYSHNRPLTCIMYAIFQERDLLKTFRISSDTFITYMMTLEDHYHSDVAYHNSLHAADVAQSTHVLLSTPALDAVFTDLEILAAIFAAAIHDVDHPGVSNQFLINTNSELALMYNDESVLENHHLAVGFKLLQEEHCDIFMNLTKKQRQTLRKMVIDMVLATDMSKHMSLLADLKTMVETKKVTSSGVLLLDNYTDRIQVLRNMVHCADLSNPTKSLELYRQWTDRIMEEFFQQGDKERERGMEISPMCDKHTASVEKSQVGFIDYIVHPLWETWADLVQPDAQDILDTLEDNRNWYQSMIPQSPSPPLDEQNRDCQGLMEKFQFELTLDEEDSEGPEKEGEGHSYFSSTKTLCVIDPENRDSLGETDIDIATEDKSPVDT
Procedure, shortened: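 ACTOne HEK293 cells carry a modified cAMP-gated CNG channel and express endogenous PDE4; plated 1000 cells/well, compounds up to 22.9 uM final. Membrane-potential dye fluorescence (ex 535/em 590) was read; parental cells received 10 uM forskolin + 100 uM RO 20-1724.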

[11] = biological target: Cytochrome P450 3A4 (Homo sapiens) (UniProt P08684); assay: qHTS Assay for Activators of Cytochrome P450 3A4 (AID 885); note: nearly all actives have a fitted effect of over 65% in size
Procedure, shortened: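 CYP3A4 activity: Luciferin-PPXE O-dealkylation, 25uM substrate, 200mM KPO4, RT throughout. Read-out is luciferase luminescence; higher values reflect activation.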

[12] = qHTS Assay for Lipid Storage Modulators (AID 1519; calls by dose curve); settings: Drosophila S3 cells, BODIPY lipid droplet/cell ratio, laser cytometry, cells loaded with oleic acid; for activity change, negative = inhibition: at 57.5 µM (top of the series)
Procedure, shortened: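 Cells seeded at 5,000 per well were treated with compounds over a concentration series and loaded with oleic acid (400 uM, as added). Lipid droplet fluorescence (488 nm excitation, 500-530 nm channel) was read by laser-scanning cytometry and normalized to 20 uM Triacsin C.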

[13] = biological target: Dual specificity protein kinase CLK4 (Homo sapiens) (UniProt Q9HAZ1); assay: qHTS Assay for Inhibitors of CDC-like Kinase 4 (Kinase-Glo Assay) (AID 1770); note: % is set by controls: 0 for no effect and ±100 for the full control effect; nearly all actives have a fitted effect of over 65% in size
Chain of Dual specificity protein kinase CLK4 (Homo sapiens) (Q9HAZ1 whole entry, looked up): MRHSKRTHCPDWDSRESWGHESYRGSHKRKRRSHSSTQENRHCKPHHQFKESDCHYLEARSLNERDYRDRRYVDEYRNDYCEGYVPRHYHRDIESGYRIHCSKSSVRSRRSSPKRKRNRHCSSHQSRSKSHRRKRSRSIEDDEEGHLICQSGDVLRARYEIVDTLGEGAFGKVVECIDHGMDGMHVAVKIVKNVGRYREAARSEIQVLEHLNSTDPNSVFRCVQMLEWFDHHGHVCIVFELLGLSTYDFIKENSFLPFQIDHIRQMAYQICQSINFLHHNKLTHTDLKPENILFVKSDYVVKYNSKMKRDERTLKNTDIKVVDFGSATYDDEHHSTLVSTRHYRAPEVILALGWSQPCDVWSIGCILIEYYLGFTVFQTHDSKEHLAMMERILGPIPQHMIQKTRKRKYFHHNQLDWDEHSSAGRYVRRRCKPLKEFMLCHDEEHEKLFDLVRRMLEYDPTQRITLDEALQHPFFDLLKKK
Procedure, shortened: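 Readout: Kinase-Glo luminescence from ATP left after a 4.5 h room-temperature reaction of 25 nM Clk4 with 100 uM RS peptide and 1 uM ATP (final). Buffer: 25 mM Tris pH 7.5, 10 mM MgCl2.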

[14] = biological target: Dual specificity protein kinase CLK4 (Homo sapiens) (UniProt Q9HAZ1); assay: qHTS Assay for Inhibitors of CDC-like Kinase 4 (ADP-Glo Assay) (AID 1771); note: % is set by controls: 0 for no effect and ±100 for the full control effect; nearly all actives have a fitted effect of over 70% in size
Procedure, shortened: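 ADP production was read by ADP-Glo luminescence after residual ATP depletion, following 1 h room-temperature reaction of 25 nM Clk4, 1 uM ATP and 100 uM RS peptide with MgCl2, EGTA, DTT and Triton X-100.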

[15] = biological target: Dual specificity protein kinase CLK4 (Homo sapiens) (UniProt Q9HAZ1); assay: qHTS Assay for Inhibitors of CDC-like Kinase 4 (ADP-FP Assay) (AID 1795);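 note: recombinant human CLK4 phosphorylating RS repeat peptide at 1 µM ATP; % is set by controls: 0 for no effect and ±100 for the full control effect; nearly all actives have a fitted effect of over 60% in size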
Procedure, shortened: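 FP readout: Orange Transcreener ADP2 tracer (4 nM) plus ADP antibody, read after 30 min at room temperature. Kinase step: 6.25 nM Clk4, 100 uM RS peptide, 1 uM ATP, pH 7.5, 1 h.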

[16] = biological target: Ubiquitin carboxyl-terminal hydrolase 1 (Homo sapiens) (UniProt O94782); assay: Inhibitors of USP1/UAF1: Pilot qHTS (AID 504865);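 note: rhodamine fluorescence freed from ubiquitin-rhodamine substrate followed over time; top concentration of the series differs between compounds; % is set by controls: 0 for no effect and ±100 for the full control effect; nearly all actives have a fitted effect of over 35% in size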
Chain of Ubiquitin carboxyl-terminal hydrolase 1 (Homo sapiens) (O94782 whole entry, looked up): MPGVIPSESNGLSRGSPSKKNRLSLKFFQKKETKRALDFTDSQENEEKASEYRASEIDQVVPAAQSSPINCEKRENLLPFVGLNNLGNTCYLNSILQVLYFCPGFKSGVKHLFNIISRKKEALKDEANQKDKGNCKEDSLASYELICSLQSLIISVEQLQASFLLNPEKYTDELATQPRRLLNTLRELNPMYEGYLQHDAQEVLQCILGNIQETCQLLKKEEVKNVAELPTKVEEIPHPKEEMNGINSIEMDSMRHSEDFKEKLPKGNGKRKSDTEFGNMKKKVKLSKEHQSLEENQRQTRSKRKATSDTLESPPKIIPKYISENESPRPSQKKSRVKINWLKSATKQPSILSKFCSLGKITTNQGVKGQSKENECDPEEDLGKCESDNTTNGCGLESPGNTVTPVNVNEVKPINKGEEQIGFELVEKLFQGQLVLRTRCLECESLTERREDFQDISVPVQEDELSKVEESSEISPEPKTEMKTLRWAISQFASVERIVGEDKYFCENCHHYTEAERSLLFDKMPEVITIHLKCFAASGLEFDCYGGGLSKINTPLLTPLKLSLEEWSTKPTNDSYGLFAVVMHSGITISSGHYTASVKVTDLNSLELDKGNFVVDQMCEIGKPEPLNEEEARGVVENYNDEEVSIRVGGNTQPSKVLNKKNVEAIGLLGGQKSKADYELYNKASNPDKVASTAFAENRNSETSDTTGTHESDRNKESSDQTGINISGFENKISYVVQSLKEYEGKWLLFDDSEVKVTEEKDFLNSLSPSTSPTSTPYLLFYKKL
Procedure, shortened: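 1nM USP1/UAF1 + cpd, 15 min RT; start w/ Ub-Rho 150nM final; kinetic FL 480/540 nm, 6 reads q60 s. Buffer 50mM HEPES pH 7.8, 0.5mM EDTA, 1mM TCEP, 0.01% Tween-20, 0.1 mg/ml BSA.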

[17] = Counterscreen qHTS for small molecule stabilizers of the endoplasmic reticulum resident proteome: GLuc-NoTag assay (AID 1508627); note: potency is the fitted concentration of half-maximal effect;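 for activity change, negative = inhibition: 0% = thapsigargin alone and -100% = DMSO vehicle control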
Procedure, shortened: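 Counterscreen line: SH-SY5Y-GLuc-NoTag cells, treated with compound 19 hr before a 4 hr, 100 nM thapsigargin calcium depletion. Secreted Gaussia luciferase in the medium was measured by luminescence after coelenterazine was added (0.07x final), with cells unlysed.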

[18] = Confirmatory qHTS for small molecule stabilizers of the endoplasmic reticulum resident proteome: Secreted ER Calcium Modulated Protein (SERCaMP) assay (AID 1508628); note: nearly all actives have a fitted effect of over 40% in size; note: potency is the fitted concentration of half-maximal effect
Procedure, shortened: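 Reporter secretion upon ER calcium depletion (100 nM thapsigargin, 4 h, 37C) is measured as medium luminescence with coelenterazine, after 16 h compound pretreatment of SH-SY5Y-GLuc-SERCaMP cells; primary at three concentrations up to 38.3 uM, follow-up at 11 (up to 76.6 uM).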

[19] = Confirmation and Secondary Assay for Modulators of Hemoglobin Beta Chain Splicing at IVS2 654 locus (AID 910);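 note: HeLa cells stably carrying EGFP split by mutant beta-globin IVS2-654 intron; per-well total GFP intensity by laser scanning cytometry after 2-day treatment; % of control where 0% means no effect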
Procedure, shortened: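 Readout: per-well total peak green fluorescence (488 nm ex, 500–520 nm em) from objects 5–250 µm, reflecting correct splicing of an EGFP-654 reporter. Compounds were applied for 2 days at 37 °C to overnight-plated HeLa EGFP-654 cells; controls were DMSO and 500 nM IVS2-654 PNA.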

[20] = measured here: cell count channel max response
[21] = measured here: lipid channel max response

Cc1nc(NC2CCCCC2)c2nc(-c3ccccc3)n(CC3CCN(C)CC3)c2n1
Potency [1]: inactive

Cc1nc2cnc(N3CCNCC3)nc2n(Cc2cccs2)c1=O
Potency [2]: > 11.4 µM (inactive) | activity change, negative = inhibition [3]: -0.143% (inactive) | Potency [4]: 0.631 µM (active) | activity change, negative = inhibition [5]: 6.53% (inactive) | activity, negative = inhibition [6]: 3.44% (inactive) | Potency [7]: > 9.22 µM (inactive) | Potency [8]: > 46 µM (inactive) | outcome [9]: inactive | Potency [10]: inactive | Potency [1]: 3.16 µM (active) | Potency [11]: inactive | activity change, negative = inhibition [12]: 6.29% (inactive) | max response [12, 20]: 24.4% | max response [12, 21]: 28.9% | Potency [13]: inactive | Potency [14]: inactive | Potency [15]: inactive | Potency [16]: inactive | Potency [17]: inactive | Potency [18]: 25.1 µM (active)

CCCn1c(-c2ccc(F)cc2)nc2c(NCCCCN(C)C)nc(C)nc21
Potency [11]: inactive

CC[C@H](C)[C@H](NC(=O)[C@H](CC(=O)O)NC(=O)[C@H](CC(N)=O)NC(=O)[C@@H](NC(=O)[C@H](CCCNC(=N)N)NC(=O)[C@@H](NC(=O)[C@@H](NC(=O)[C@@H](NC(=O)[C@@H](NC(=O)[C@H](CCCCN)NC(=O)[C@@H](NC(=O)[C@H](CC(C)C)NC(=O)[C@@H](NC(=O)[C@H](CCCCN)NC(=O)[C@@H](NC(=O)[C@H](CC(=O)O)NC(=O)[C@H](CC(=O)O)NC(=O)[C@H](CCC(N)=O)NC(=O)[C@@H](NC(=O)[C@H](CCCCN)NC(=O)[C@H](CCC(N)=O)NC(=O)[C@@H](NC(=O)[C@@H]1CCCN1C(=O)[C@@H](N)C(C)C)[C@@H](C)CC)C(C)C)[C@@H](C)O)[C@@H](C)O)[C@@H](C)CC)[C@@H](C)O)[C@@H](C)CC)C(C)C)[C@@H](C)O)[C@@H](C)CC)C(=O)N[C@@H](CO)C(=O)N[C@@H](Cc1cnc[nH]1)C(=O)N[C@H](C(=O)N[C@@H](CCC(N)=O)C(=O)N[C@@H](CO)C(=O)N[C@H](C(=O)N[C@@H](CO)C(=O)N[C@@H](CO)C(=O)N[C@@H](CCCCN)C(=O)N[C@@H](CCC(N)=O)C(=O)N[C@@H](CCCCN)C(=O)O)C(C)C)[C@@H](C)O (H-VPIQKVQDDTKTLIKTIVTRINDISHTQSVSSKQK-OH)
activity change, negative = inhibition [17]: -4.21% [at 9.46 µM] (inactive) | activity change, negative = decrease [18]: -1.59% [at 9.4 µM] (inactive)

COc1cc2c(cc1OC)[C@H](C)N(CC1C(=O)O[C@@H]3C[C@@]4(C)CCC[C@H](C)[C@@]45OC5[C@H]13)CC2 (stereo partly specified)
Potency [17]: 35.5 µM (active)

CCCn1c(C)nc2c(N(CCN(C)C)Cc3ccccc3)nc(C)nc21
Potency [11]: inactive

Cc1noc(C)c1-c1nc(N2CCNCC2)c2ccccc2n1
Potency [2]: > 11.4 µM (inactive) | activity change, negative = inhibition [3]: 18.5% (inactive) | activity change, negative = inhibition [5]: -3.25% (inactive) | activity, negative = inhibition [6]: 13.9% (inactive) | Potency [7]: > 46 µM (inactive) | Potency [8]: > 46 µM (inactive) | outcome [9]: inactive | Potency [10]: inactive | outcome [19]: inactive | activity change, negative = inhibition [12]: 9.99% (inactive) | max response [12, 20]: 11.4% | max response [12, 21]: 19.2% | Potency [17]: inactive | Potency [18]: 14.1 µM (active)

CCC(C)C(N)C(=O)NC(CC(N)=O)C(=O)NC(CC(C)C)C(=O)NC(CCCCN)C(=O)NC(C)C(=O)NC(CC(C)C)C(=O)NC(C)C(=O)NC(C)C(=O)NC(CC(C)C)C(=O)NC(C)C(=O)NC(CCCCN)C(=O)NC(CCCCN)C(=O)NC(C(=O)NC(CC(C)C)C(N)=O)C(C)CC (stereo unspecified)
Potency [17]: inactive | Potency [18]: inactive

COc1ccc(CNc2ncnc3ccc(-c4ccccc4CN(C)C)cc23)c(OC)c1
activity change, negative = inhibition [3]: 7.23% (inactive) | Potency [4]: 31.6 µM (active) | activity, negative = inhibition [6]: -15.7% (inactive) | Potency [7]: > 46 µM (inactive) | Potency [8]: > 46 µM (inactive) | outcome [9]: inactive | Potency [1]: 7.94 µM (active) | Potency [11]: inactive | outcome [19]: inactive | activity change, negative = inhibition [12]: 3.46% (inactive) | max response [12, 20]: 4.91% | max response [12, 21]: 8.13% | Potency [16]: inactive | Potency [17]: inactive | Potency [18]: 7.94 µM (active)

O=C(c1cc(C(F)(F)F)cc(C(F)(F)F)c1)N1CCC2(CC1)CCN(c1ccncc1)CC2
Potency [2]: > 11.4 µM (inactive) | activity change, negative = inhibition [3]: 24.2% (inactive) | activity, negative = inhibition [6]: 16.4% (inactive) | Potency [8]: > 46 µM (inactive) | outcome [9]: inactive | Potency [1]: inactive | activity change, negative = inhibition [12]: 0.636% (inactive) | max response [12, 20]: -1.35% | max response [12, 21]: 0.493% | Potency [17]: inactive | Potency [18]: inactive

Cc1ccc(C(=O)N/C(=C\c2cccs2)c2nc3ccccc3[nH]2)cc1
Potency [17]: inactive | Potency [18]: inactive

COc1ccc(C2Nc3ccccc3C(=O)N2c2ccccc2)cc1COc1ccc(NC(C)=O)cc1 (stereo unspecified)
Potency [17]: inactive
